Several values for one entry are separate records, joined by “and”; a condition that tells them apart may be missing. Equal entries are not always repeated. Records with an inconclusive call do not appear. Values without a mark were called inactive. Activity calls are given as the source filed them. The call rests on the fitted dose curve; in most records, active means well fitted inhibition curve with a large enough effect in the repeat runs; inconclusive means weak or mixed curves; inactive means no such curve, though single readings can be large or run the other way.
On the % scale 0 is the no-effect control and ±100 the full control effect; potency means the concentration at half of the fitted maximal effect.

Sequence of Cytochrome P450 1A2 (Homo sapiens) (P05177 whole entry, looked up): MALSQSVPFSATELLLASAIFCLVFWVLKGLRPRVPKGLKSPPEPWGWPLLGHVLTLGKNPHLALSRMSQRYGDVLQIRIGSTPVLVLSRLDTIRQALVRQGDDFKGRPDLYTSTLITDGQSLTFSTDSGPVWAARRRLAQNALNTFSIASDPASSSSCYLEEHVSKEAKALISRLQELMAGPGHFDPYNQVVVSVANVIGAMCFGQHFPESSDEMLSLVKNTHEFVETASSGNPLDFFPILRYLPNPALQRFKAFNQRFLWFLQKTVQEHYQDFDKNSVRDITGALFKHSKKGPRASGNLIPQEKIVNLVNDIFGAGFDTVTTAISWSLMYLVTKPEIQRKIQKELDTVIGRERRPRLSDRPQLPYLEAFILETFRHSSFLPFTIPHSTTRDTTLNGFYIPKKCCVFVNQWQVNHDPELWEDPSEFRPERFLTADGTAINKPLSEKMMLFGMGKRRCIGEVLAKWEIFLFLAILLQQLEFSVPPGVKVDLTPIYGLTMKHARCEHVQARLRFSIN

The test concerns the target Cytochrome P450 1A2 (Homo sapiens) (UniProt P05177). The experiment in a line: Cytochrome P450 Family 1 Subfamily A Member 2 (CYP1A2) small molecule antagonists: luciferase reporter qHTS assay (AID 1671199). Further: nearly all actives have a fitted effect of over 50% in size. Particulars: P450-Glo CYP1A2 enzyme, luciferin luminescence, 1 h; series mostly up to 115 µM; activity change, negative = inhibition: at the top concentration. The text has this:
National Center for Advancing Translational Sciences [NCATS]
U.S. Environmental Protection Agency [EPA]
National Institutes of Environmental Health Sciences [NIEHS]
National Toxicology Program [NTP]
U.S. Food and Drug Administration [FDA]
Cytochrome P450 (CYP) enzymes are membrane-bound hemeproteins that play a key role in metabolism of drugs and xenobiotics. Evaluation of the effect of chemicals on CYP isozymes is useful to minimize the adverse drug reactions and toxicities in drug development process. Tox21 chemicals were tested for their effect on CYP enzyme activities by using P450-Glo (TM) screening systems (Promega Corporation, Madison, WI). These systems provide a luminescent method containing proluciferin substrates and are converted to luciferin products by CYP isozymes. The luciferin products formed are detected with a luciferin detection reagent, and the amount of light produced is proportional to CYP activity. P450-Glo (TM) CYP1A2 screening system (Catalog. No. V9770) was used to detect the compounds that interfere in CYP1A2 activity. The positive control compound used for CYP1A2 assay is furafylline (Sigma-Aldrich, St. Louis, MO).
Tox21 Assay Protocol Summary:
Two ul of enzyme-substrate mix was dispensed into medium binding white/solid 1536-well plates (Greiner Bio-One North America Inc., Monroe, NC) using a BioRaptr Flying Reagent Dispenser (FRD, Beckman Coulter, Brea, CA). Compounds dissolved in DMSO and positive control (furafyllline) were transferred to the assay plates at 23 nl using a Pintool station (Wako, San Diego, CA). The assay plates were incubated at room temperature for 10 min. Then 2 ul of NADPH regeneration solution was added to each well of the assay plates using an FRD and incubated at room temperature for 1 h. The reaction was stopped by adding 4 ul of detection reagent using an FRD and after 20 min incubation at room temperature the luminescence signal was measured using a ViewLux plate reader (Perkin Elmer, Shelton, CT). Data were expressed as relative luminescence units.
Take `CC(C)CCOCCC(C)C`: the “activity change, negative = inhibition” value is -20.4%. As to `[O]=[Zr]`, the Potency is 35.4 µM (active). Regarding `COc1cc(C(C)C)c2c(c1)S(=O)(=O)N(COc1cc(=O)n3cccc(OCCN4CCCCC4)c3n1)C2=O`, the activity change, negative = inhibition was -18.4% [at 23.6 µM].

In the case of `CC(C(O)c1ccccc1)N(C)CCOC(c1ccccc1)c1ccccc1` (stereo not given), the “activity change, negative = inhibition” value was -15.1% [at 53 µM].

`OCCCCl`: the “activity change, negative = inhibition” value was -2.13%.

As for `O=C1OC(=O)c2ccc3c4c(ccc1c24)C(=O)OC3=O`, the “activity change, negative = inhibition” value was -0.248%. For `CC(C)(C)CC(C)(C)c1ccccc1O`, the Potency was 35.8 µM (active).

Turning to `CCCCCCCC(C)=O`, the Potency is 35.6 µM (active). With `CCOCN(C(=O)CS(=O)(=O)O)c1c(C)cccc1CC`, the “activity change, negative = inhibition” value was -11.4%. With `CCCCCCOc1cc(C)c(O)c(C)c1C`, the Potency was 11.4 µM (active).

Regarding `CC(C)c1ccc(O)c(C(C)C)c1`, the Potency is 31.7 µM (active). `CC1(C)C(=O)N(Br)C(=O)N1Br`: the “activity change, negative = inhibition” value is -22.4%. Take `CCOCOCC`: the “activity change, negative = inhibition” value is -16.1%. Consider `CCCCCCCCCCCCCCNCCO`, for which the Potency is 28.8 µM (active). As to `CC(NCCC(c1ccccc1)c1ccccc1)c1ccccc1` (stereo not given), the “activity change, negative = inhibition” value is -5.06% [at 53 µM]. For the molecule `C/C=C/C(=O)C1=C(C)CCCC1(C)C`, the “activity change, negative = inhibition” value is -6.76%. Take `Nc1ccc2cc3ccc(N)cc3nc2c1`: the Potency was 564 nM (active) and 1.82 µM (active).

`CCCC(O)C(O)CO` (stereo not given): the “activity change, negative = inhibition” value was -21.5%. Same read-out and setting: next, `CCN=c1cc2oc3cc(NCC)c(C)cc3c(-c3ccccc3C(=O)OCC)c-2cc1C`: -24.9%.

For `Clc1cccnc1`, the Potency was 35.6 µM (active). As to `CCCCCCCCCCCCCCCCCO`, the activity change, negative = inhibition was 6.84% [at 23.6 µM]. On to `CCN(CC)c1ccc(N)cc1`, for which the Potency is 41 µM (active). `O=Cc1ccc(F)cc1`: the “activity change, negative = inhibition” value is -15.2%. Turning to `CCCCCCOc1ccc(O)cc1`, the Potency is 39.9 µM (active).

Turning to `CCNc1nc(NC(C)CC)nc(OC)n1` (stereo not given), the Potency is 25.2 µM (active).

Consider `NCCCCCCNCCCCCCN`, for which the “activity change, negative = inhibition” value was -24.2%.

Turning to `CCCC(CC)CCCCCCCN` (stereo not given), the Potency was 5.15 µM (active).

Consider `C=C(C)CCCC`, for which the “activity change, negative = inhibition” value was -5.45%.

For the molecule `O=C1NCCN1CCN1CCC(c2cn(-c3ccc(F)cc3)c3ccc(Cl)cc23)CC1`, the “activity change, negative = inhibition” value is -0.213% [at 53 µM].

As for `COc1cc(C(=O)NS(=O)(=O)c2ccccc2C)ccc1Cc1cn(C)c2ccc(NC(=O)OC3CCCC3)cc12`, the “activity change, negative = inhibition” value was -4.13% [at 53 µM]. Regarding `C(=C/c1ccccc1)/c1ccccc1`, the “activity change, negative = inhibition” value is -10.4%. Take `CCC(C)c1cc([N+](=O)[O-])cc([N+](=O)[O-])c1OC(=O)OC(C)C` (stereo not given): the Potency was 2.52 µM (active). Take `COc1ccccc1C=O`: the “activity change, negative = inhibition” value was -21.9%. Same read-out and setting: as for `COc1cc(C=C2CCC/C(=C\c3ccc(O)c(OC)c3)C2=O)ccc1O`, the figure is 3.67% [at 53 µM]. For `CCO[Si](CCCSSSSCCC[Si](OCC)(OCC)OCC)(OCC)OCC`, the Potency was 71.1 µM (active). In the case of `OCCN1CN(CCO)CN(CCO)C1`, the “activity change, negative = inhibition” value was -19.5%.

As for `CC1CCCNC1` (stereo not given), the “activity change, negative = inhibition” value was -15.9%. With `Cc1c(C)n(Cc2ccccc2)c2ccc(C(=O)OCCN(C)C)cc12`, the Potency is 10.2 µM (active). As for `CCc1ccc(O)c(C(C)(C)C)c1`, the Potency is 35.6 µM (active). For the molecule `Cn1cnc2ncnc(N)c21`, the Potency was 17.7 µM (active).

Source of the values: PubChem BioAssay (Tox21).
